From PubChem BioAssay AID1626 (SRMLSC, 2009)
Among all 220,000 compounds or so, about 2,000 (0.91%) were called active. About 2% were inconclusive and are not listed. The list is a sample of the results. Potency and affinity values are given separately. Values without a mark were called inactive. No stated cut-off is given here; in the data, inconclusive means inhibition above about 80% without an active follow-up result; inactive means below that; test concentration not stated here.

Assay: M. tuberculosis H37Rv growth inhibitors, H37Rv strain (AID 1626);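 further: bacteria incubated seven days before Alamar blue readout; 0% = bacteria only wells and 100% = bacteria with antibiotic wells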
Conditions: active compounds read high, concentration not given here

Compound	inhibition [%]
Nc1cccnc1Oc1ccc(F)cc1F	-4.1
COc1cnc(-c2ccccn2)nc1Oc1ccc(Cl)cc1	71.9
COc1cnc(-c2ccccn2)nc1Oc1ccccc1Cl	-2.44
Fc1ccc(Oc2ncccn2)c(F)c1	0.19
C#CCOCCOCCOCCNc1nc(N2CCN(C(=O)[C@H](CCC(=O)O)n3cc(C(N)[C@H](C)CC)nn3)CC2)nc(N2CCN(C(=O)[C@H](Cc3ccc(O)cc3)n3cc(C(N)[C@H](C)CC)nn3)CC2)n1 (some centres not stated)	0.56
Cc1ccc(NC2=C/C(=N/S(=O)(=O)c3cccs3)c3ccccc3C2=O)cc1C	0.28
O=C1C(Nc2ccccc2)=C/C(=N/S(=O)(=O)c2cccs2)c2ccccc21	76.6
Cc1ccccc1NC1=C/C(=N\S(=O)(=O)c2cccs2)c2ccccc2C1=O	61.1
Cc1cccc(NC2=C/C(=N/S(=O)(=O)c3cccs3)c3ccccc3C2=O)c1	1.87
CC(=O)Nc1ccc(S(=O)(=O)NC(C)C(=O)NCCc2ccc(F)cc2)cc1 (configuration not stated)	1.81
O=C(COCC(=O)NCc1ccccc1)NCc1ccccc1	-4.59
CCN(CC)S(=O)(=O)c1cc(F)ccc1OC	-2.44
CC(C)n1nnc2c(=O)oc3ccccc3c21	11.1
CCn1nnc2c(=O)oc3ccccc3c21	13.4
COc1cc2c(cc1OC)C(c1cc([N+](=O)[O-])ccc1O)NCC2 (configuration not stated)	-9.49
CC(=O)c1cccc(NC(=O)N2CCc3ccccc3C2)c1	-10.8
COCCOC(=O)C1=C(N)OC2=C(C(=O)CC(C)(C)C2)C1c1ccncc1 (configuration not stated)	-0.69
Cc1ccc(N2C(=O)NC(=O)/C(=C/c3ccc(OC(=O)c4cccs4)cc3)C2=O)cc1	4.29
O=C1NN(c2ccc(Cl)c(Cl)c2)C(=O)/C1=C/c1cccc(OC(=O)c2cccs2)c1	34.2
COc1c(Cl)cc(Cl)cc1C(=O)Nc1ccccc1N1CCN(C(C)=O)CC1	1.59
CCOC(=O)c1[nH]cnc1C(=O)Nc1ccccc1OC	-3.28

Compound	inhibition [%]
O=C(Cn1nnc(-c2ccc(Cl)cc2)n1)NCC1CCCCC1	3.64
CCC1CCCCN1CC(=O)Nc1cc(OC)c(OC)cc1C#N (configuration not stated)	-5.44
O=C(CC1SCCNC1=O)Nc1cccc([N+](=O)[O-])c1 (configuration not stated)	-1.32
Oc1ccc(Br)cc1C=Nc1ccc(Cl)cc1	3.2
Oc1ccc(Cl)cc1C=Nc1ccc(Br)cc1	-2.18
COCC(C)NC(=O)c1oc2c(c1C)C1(CCC2)SCCS1 (configuration not stated)	5.96
Cc1cc(N2CCN(c3ccc(F)cc3)CC2)nc(-c2ccccc2)n1	4.82
COc1ccc(NC(=O)C2CCN(c3cc(C)nc(-c4ccccc4)n3)CC2)cc1	11.4
Cc1cc(N2CCCC2)nc(N2C3CCC2CC(O)(c2ccc(F)cc2)C3)n1 (configuration not stated)	0.78
COc1ccc(C2(O)CC3CCC(C2)N3c2nc(C)cc(C)c2C#N)cc1 (configuration not stated)	-5.82
O=C(Cc1c(O)c2ccccc2[nH]c1=O)NCc1ccc(F)cc1	-5.49
CCn1ccnc1CNC(=O)CC1C(=O)NCCN1CC(c1ccccc1)c1ccccc1 (configuration not stated)	4.83
CCN(Cc1ccccc1)C(=O)COC(=O)Cn1cnc2ccccc21	3.35
OC(Cn1ccnc1)c1ccc(Cl)cc1Cl (configuration not stated)	-10.3
Clc1ccc(OCCn2ccnc2)c(Br)c1	1.12
Clc1ccc(OCCn2ccnc2)c(Cl)c1	-5.05
S=C(NCCCn1ccnc1)Nc1ccc(Cl)cc1Cl	5.11
OCC[C@H]1C[C@H](O)[C@@H](O)[C@@]2(CCCCO2)O1	-8.14
S=C(NCc1ccccc1Cl)Nc1ccccc1Cl	9.29
COc1ccccc1-n1cc(C(=O)c2cc(Cl)ccc2O)cc(C#N)c1=O	7.62
CC(=O)OC(C(=O)NC1CCCCC1)c1ccc(C)cc1 (configuration not stated)	-5.04

Compound	inhibition [%]
CCCC(C)C(=O)OCC(=O)Nc1ccc(Br)cc1 (configuration not stated)	10.2
Cc1ccc(NC(=O)CSCc2ccc(F)cc2)cc1	76.7
COC(=O)c1ccc(NC(=O)CSCc2ccc(C)cc2)cc1	70.8
COc1ccc(-n2c(-c3ccc(Cl)cc3)c[n+]3c2CCCCC3)cc1	-11.5
O=C(C1CCC(CNc2c(N3CCOCC3)c(=O)c2=O)CC1)N1CCN(c2ccccc2)CC1 (configuration not stated)	-8.11
COc1ccc(CN2CCc3ccccc3C2)c(OC)c1	-5.76
Cc1ccc(S(=O)(=O)N2CCN=C2c2ccccc2)cc1C	0.57
COC(=O)c1cc(Br)c(=O)n(Cc2ccc(C(=O)O)cc2)c1	-9.26
O=c1c([N+](=O)[O-])cccn1Cc1cccc(Cl)c1	-8.12
NC(=O)c1ccc(C(F)(F)F)n(Cc2cccc(Cl)c2)c1=O	17.3
COC(=O)c1ccc(Cn2cc(C(F)(F)F)ccc2=O)cc1	2.66
CC(C)NC(=O)COC(=O)c1ccc(Oc2ccccc2)cc1	-7
c1ccc(-c2ccc(OCCCNC3CCCC3)cc2)cc1	11.4
Cc1ccc2oc3c(c(=O)c2c1)C(c1cccc(Br)c1)N(Cc1ccco1)C3=O (configuration not stated)	1.98
O=C1c2oc3ccccc3c(=O)c2C(c2cccc(Br)c2)N1Cc1ccco1 (configuration not stated)	1.43
CN1CCN(C(=S)c2cn(CCOc3ccccc3)c3ccccc23)CC1	13
Cc1cc(N/C=C(\C#N)S(=O)(=O)c2ccccc2Cl)nc(C)n1	-9.07
COc1cc2c3c(c1)C(C)=CC(C)(C)N3C(=O)C2=O	-3.11
CC1=CC(C)(C)N2C(=O)C(=Nc3ccc(O)cc3)c3cccc1c32	3
CC(=O)N/C(=C\c1cccc([N+](=O)[O-])c1)C(=O)NC1CCCCC1	-0.9
